# Source: PubChem
# DUSP3 inh: blocks human VHR1 dual specificity phosphatase. P51452. recombinant VHR phosphatase, pNPP absorbance. inhibition, % at 13.3 µM. actives 0.52% (n = 290,000); in the data active means inhibition above about 50%
# RecA splice inh: inhibitors of M. tuberculosis RecA intein splicing | P9WHJ3 | cell-free RecA intein splicing, fluorescence | inhibition, % (no concentration beside the values) | actives 0.75% (n = 290,000); in the data active means inhibition above about 30%;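 further: 0% = vehicle wells and 100% = reference inhibitor control wells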
# Target sequence (P9WHJ3 whole entry, looked up, canonical isoform): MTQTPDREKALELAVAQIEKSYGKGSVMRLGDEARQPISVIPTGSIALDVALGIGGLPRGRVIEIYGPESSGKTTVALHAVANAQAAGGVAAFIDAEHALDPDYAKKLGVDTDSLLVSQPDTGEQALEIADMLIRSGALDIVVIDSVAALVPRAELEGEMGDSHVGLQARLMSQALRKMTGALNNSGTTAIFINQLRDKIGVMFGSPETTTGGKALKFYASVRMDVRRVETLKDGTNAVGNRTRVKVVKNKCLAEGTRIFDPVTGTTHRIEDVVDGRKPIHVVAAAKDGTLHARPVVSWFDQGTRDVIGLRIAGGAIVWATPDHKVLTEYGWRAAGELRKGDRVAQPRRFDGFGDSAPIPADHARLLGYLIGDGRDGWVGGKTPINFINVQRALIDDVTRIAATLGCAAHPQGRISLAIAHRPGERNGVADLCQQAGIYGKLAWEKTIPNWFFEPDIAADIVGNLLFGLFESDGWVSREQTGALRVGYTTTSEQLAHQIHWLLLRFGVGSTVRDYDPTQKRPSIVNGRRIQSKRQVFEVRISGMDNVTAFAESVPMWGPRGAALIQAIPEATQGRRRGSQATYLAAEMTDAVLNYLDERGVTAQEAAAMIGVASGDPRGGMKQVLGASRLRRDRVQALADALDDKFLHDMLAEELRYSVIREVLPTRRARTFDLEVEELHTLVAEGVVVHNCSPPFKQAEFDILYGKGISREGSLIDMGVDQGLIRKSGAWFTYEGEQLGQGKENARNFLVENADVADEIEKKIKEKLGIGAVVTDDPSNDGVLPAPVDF
# 3CLpro inhibitor: SARS-CoV 3CLpro protease inhibition; actives 0.14% (n = 290,000); recombinant SARS-CoV 3CLpro, quenched FRET peptide cleavage; inhibition, % at 6 µM; in the data active means inhibition above about 12%
# PriA SSB inh: K. pneumoniae PriA-SSBct interaction inhibition; AID 1272365; inhibition, % at 33 µM; actives 0.6% (n = 430,000); AlphaScreen SSBct-PriA binding, biotinylated peptide; in the data active means inhibition mostly above about 37%, no sharp cut-off; inactive means mostly below about 20%;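 further: plate controls were negative control peptide for no effect and reference peptide for full effect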
# CCHF vOTU inh: CCHFV vOTU protease inhibition. Pep-AMC fluorescence. inhibition, % at 11.5 µM. actives 0.55% (n = 370,000). AID 651958; in the data active means inhibition above about 30%; further: 0% = vehicle wells with enzyme and 100% = no enzyme wells
# An asterisk follows results filed as active; nt = not tested or not shown; ! = not active in a repeat. Most compounds without a hit are left out; they make up all but 1.7% or so of the library.
SMILES,DUSP3 inh,RecA splice inh,3CLpro inhibitor,PriA SSB inh,CCHF vOTU inh
CN1CCN(C2=C(Cl)C(=O)N(C3CCCCC3)C2=O)CC1,1.0,0.8,-0.4,-4.3,7.2
Nc1ccccc1Nc1cccc(C(F)(F)F)c1,9.3,4.7,5.9,42.9*,4.5
COc1cccc(NC(=O)N2CCC(Oc3ncccc3C#N)CC2)c1OC,nt,nt,nt,-1.0,nt
CN(C)[C@@H](CNS(=O)(=O)Cc1ccccc1Cl)c1cn(C)c2ccccc12,nt,nt,nt,-3.0,nt
O=C(CSc1n[nH]c(-c2ccccn2)n1)NC1CC2CCC1C2 (centres undefined),nt,nt,nt,99.0*,nt
COc1ccc(/C=N/Nc2ncc(Br)cn2)c(OC)c1,87.8*,-4.7,-4.4,nt,-0.4
COC(=O)C1=C(NC(=O)c2ccccc2I)CCS1,nt,nt,nt,51.0*,nt
O=C(NC1CCN(Cc2ccccc2)CC1)c1cc(-n2cccn2)ccn1,nt,nt,nt,-9.0,nt
O=C1CC(C(F)(F)F)=NN1c1ccccc1,nt,nt,nt,35.0*,nt
CCN1C(=O)C(C)(C)COc2ccc(NC(=O)c3ccc(C(C)(C)C)cc3)cc21,nt,nt,nt,22.0,nt
COc1ccc(C(C#N)c2cnccn2)cc1OC (centres undefined),nt,-0.5,nt,16.1,12.6
Cn1c(=NC(=O)CN2C(=O)c3ccccc3C2=O)sc2cc3c(cc21)OCCO3,nt,nt,nt,-23.0,nt
CCOC(=O)c1c(N=Cc2ccc(O)c([N+](=O)[O-])c2)sc2c1CCCC2,nt,nt,nt,6.0,nt
CC1(C)Cc2c(cnn2-c2ccc(F)cc2)C(NC(=O)CCC(F)(F)F)C1 (centres undefined),59.1*,1.0,-3.9,-4.3,-4.5
Cc1ccc(/C(O)=C2\C(=O)C(=O)N(CCCN3CCOCC3)C2c2ccccc2F)cc1 (centres undefined),nt,nt,nt,nt,-3.0
O=C1CC(c2ccccc2)=NN1c1ccccc1,nt,nt,nt,6.2,28.0
Cc1ccnc(Nc2nc(-c3ccc(O)cc3)cs2)c1,-22.9,-2.3,-4.6,1.0,-0.6
CC1=C(C(=O)N2CCOCC2)CC(CC(=O)NCCN2CCOCC2)C(=O)N1Cc1ccc(F)cc1 (centres undefined),nt,nt,nt,nt,4.8
CC(C)(C)c1ccc(NC(=O)c2ccccc2)c([N+](=O)[O-])c1,-37.5,2.0,2.8,58.5*,12.2
CC(C)(O)C(O)COc1c2ccoc2cc2oc(=O)ccc12 (centres undefined),30.1,-4.1,-1.2,39.6*,5.8
COc1ccnc2c1c(=O)n(Cc1c(F)cccc1Cl)c(=O)n2C,50.4*,-2.1,-2.6,0.4,-1.2
Clc1cc2c(c3ncccc13)OCN(CCCN1CCOCC1)C2,nt,nt,nt,105.0*,nt
CCCCCCNC(=O)O[C@H]1Cn2c(=O)n(CCCCCC)c(=O)n2[C@@H]2CN(S(=O)(=O)c3ccc(C)cc3)C[C@]12O,nt,nt,nt,nt,27.9
N#Cc1c(NC(=O)c2ccccc2Cl)n(Cc2ccccc2)c2nc3ccccc3nc12,30.5,nt,1.4,53.3*,100.7*
Brc1ccc(CSc2nccn2-c2ccccc2)cc1,10.2,14.2,6.0,59.2*,3.8
SMILES,DUSP3 inh,RecA splice inh,3CLpro inhibitor,PriA SSB inh,CCHF vOTU inh
Cn1nc(CN(C(=O)c2ccccc2C(F)(F)F)C2CCCC2)c2c1CCC2,nt,nt,nt,14.0,nt
CN(C)c1nc(N(C)C)nc(N(C#N)CN2C(=O)c3ccccc3C2=O)n1,51.9*,-0.7,0.2,nt,nt
Cc1cccc2cc(C(c3nnnn3CC3CCCO3)N3CCc4ccccc4C3)c(=O)[nH]c12 (centres undefined),21.8,nt,0.6,13.0,nt
Cc1noc(/C=C/c2ccco2)c1S(=O)(=O)N1CCC(C(=O)NC(C)c2ccccc2)CC1 (centres undefined),50.0*,2.4,-0.1,-8.4,12.2
O=C(NCc1ccc2c(c1)OCO2)N(c1ccccc1)c1ccccc1,nt,nt,nt,-10.0,nt
CCOc1ccc(CC(=O)N2CCN=C2SCc2cccc(F)c2)cc1,nt,nt,nt,-9.0,nt
Oc1ccc(N2CCN(Cc3ccc(OCCCN4CCCCC4)cc3)CC2)cc1,17.6,-5.1,2.5,55.2*,9.8
O=C(CNC(=O)c1cccc(F)c1)OCC(=O)N1CCCCC1,50.8*,0.2,5.0,-16.3,0.6
O=C(CCCN1C(=O)S/C(=C\C=C\c2ccccc2)C1=O)Nc1ccc(C(=O)O)cc1,11.5,30.3*,1.1,-0.2,11.4
CN1CCC(NC(=O)Cc2c(F)cccc2Cl)CC1,-14.2,1.0,0.1,0.7,8.3
CCCC(=O)Nc1c(C(=O)OCC)[nH]c2ccccc12,-10.4,-1.5,-2.7,39.2*,-2.9
N=C1CCCN1c1ccccc1O,-22.1,-5.0,1.6,-3.9,-11.8
Cc1ccc(NC(=O)Cn2cnc3c(sc4cccc(F)c43)c2=O)cc1F,nt,nt,nt,-5.0,nt
O=C(CCc1ccc(F)c(Cl)c1)NCc1cncc(-c2ccsc2)c1,nt,nt,nt,-2.0,nt
Cc1cc(N)n(-c2nc(-c3ccccc3)cc(=O)[nH]2)n1,nt,nt,nt,53.0*!,nt
CCCCCOc1ccc(C(=O)Nc2cc(C)nn2C(C)C)cc1,nt,nt,nt,5.0,nt
O=C(O)C[C@@H]1C(=O)O[C@@H]2C(COC(=O)c3cc(O)c(O)c(O)c3)O[C@@H](OC(=O)c3cc(O)c(O)c(O)c3)[C@@H](OC(=O)c3cc(O)c(O)c4c3[C@H]1[C@H](O)C(=O)O4)[C@H]2OC(=O)c1cc(O)c(O)c(O)c1 (some centres undefined),113.8*,nt,nt,nt,nt
Cc1cc(-c2ccncc2)nn1CCNC(=O)c1ccc(F)cc1Cl,nt,nt,nt,-2.0,nt
Cc1ccnc(Nc2nc(-c3ccccn3)cs2)c1,nt,nt,nt,147.0*,nt
O=C(Nc1sc2c(c1C(=O)O)CCC2)c1ccccc1,52.3*,0.6,0.0,3.0,8.5
Cc1cc(Br)ccc1NC(=O)c1ccc(=O)n(Cc2ccccc2)c1,nt,nt,nt,1.0,nt
Cc1onc(-c2c(Cl)cccc2Cl)c1C(=O)NC1CCCCC1,7.4,5.1,-3.9,-10.5,19.4
Cc1ccccc1-c1nc(C#N)c(N2CCOCC2)o1,nt,nt,nt,70.2*,nt
Cc1ccc(C2CC(=O)Nc3c2ccc2ccccc32)cc1[N+](=O)[O-] (centres undefined),4.2,-0.9,5.5,41.8*,-14.0
COC(=O)c1cc(C(=O)OC)n(Cc2ccc(F)cc2)c1C,-12.5,4.3,2.8,-36.4,12.6
SMILES,DUSP3 inh,RecA splice inh,3CLpro inhibitor,PriA SSB inh,CCHF vOTU inh
COc1ccc(CNS(=O)(=O)c2ccc(-c3cc(C)no3)cc2)cc1,59.8*,-3.4,0.4,-3.4,12.3
O=C(Nc1nc(-c2ccccn2)cs1)c1cc(Cl)ccc1Cl,nt,nt,nt,86.0*,nt
CSC(=S)NN=C(C)c1cccc(C)n1,nt,nt,nt,55.3*,16.5
Cc1noc(C)c1S(=O)(=O)NCc1cc(-c2ccncc2)n(C2CCCC2)n1,nt,nt,nt,-9.0,nt
N#C/C(=C/c1ccc(F)cc1)C(N)=S,6.7,-11.9,-1.8,4.4,0.0
CCOc1ccc(-n2ccnc2SCC(=O)Nc2nnc(CC)s2)cc1,54.9*,1.0,-0.5,9.4,8.5
